Measurements reported in ChEMBL document CHEMBL1157539, “Thousands of chemical starting points for antimalarial lead identification” (Nature, 2010).

Test system: Plasmodium falciparum
Assay: GSK_TCMDC: Inhibition of Plasmodium falciparum 3D7 in whole red blood cells, using parasite LDH activity as an index of growth. Test compounds present at 2uM
Assay type: functional

In order of falling Inhibition:
1. Cc1cc(N)nc2ccc(-c3ccc(CCN)cc3)cc12  100%
2. COc1ccc(N2CCN(CCCCNC(=O)c3ccc(NC(=O)c4cc(Cl)cc(Cl)c4)cc3)CC2)c(OC)c1.Cl  100%
3. Cl.Nc1c2c(nc3ccc(NC(=O)CCCCCCc4ccccc4)cc13)CCCC2  100%
4. CN1CCN(CCCCCCNc2c3ccccc3nc3ccccc23)CC1.Cl  100%
5. COc1ccc(Cl)cc1NC(=O)Nc1cc(C)nc2ccccc12  100%
6. CC(C)CCNC(=O)C1Cc2c([nH]c3ccc(Br)cc23)C2(CCN(CCc3ccccc3)CC2)N1 (stereo unspecified)  100%
7. Cc1cccc2nc(-c3cccc(-c4cccc(NC(=O)Cc5ccc[n+]([O-])c5)c4)c3)[nH]c12  100%
8. CN(C)CCN1CCN(CCCN2c3ccccc3Sc3ccc(C(F)(F)F)cc32)CC1.Cl  99%
9. O=C(/C=C/c1ccc(Cl)c(Cl)c1)NCCCCCN1CCC(NC(=S)Nc2ccc(Cl)cc2)CC1  99%
10. CNCCNCc1ccc(-c2ccc(-c3nc4ccccc4[nH]3)s2)cc1.O=C(O)C(F)(F)F  99%
11. CCc1c(CCNCCCCCCNCCc2ccc(OC)cc2)ccc(OC)c1OC.Cl  98%
12. Cl.N=c1n(Cc2ccc(Cl)cc2)c2ccccc2n1CC(O)c1ccc(Cl)c(Cl)c1 (stereo unspecified)  98%
13. CCC(C)(C)c1ccc(Oc2ccc(NC(=O)Nc3ccc(Cl)c(Cl)c3)cc2)cc1  98%
14. Nc1nccc2ccc(-c3cccnc3)cc12  97%
15. COc1c(C2CCN(CCCCNC(=O)c3ccc(-c4ccc(Cl)cc4)cc3)CC2)ccc2c1C(C)(C)CCC2(C)C  95%
16. COc1ccc(OCCCN2CCCCC2)cc1S(=O)(=O)c1ccc(OCc2ccc(C(F)(F)F)cc2)cc1.Cl  94%
17. CN1CCCc2ccc(NC(=O)c3cc(-c4ccc(Cl)cc4)cs3)cc2C1.O=C(O)C(F)(F)F  94%
18. CN(C)/C(=N/C(=N)NCc1ccc(Cl)c(Cl)c1)NCCCCCCN/C(=N\C(=N)NCc1ccc(Cl)c(Cl)c1)N(C)C  93%
19. O=c1cc(NCCCNCc2ccc(C(F)(F)F)c(F)c2)[nH]c2ccccc12  93%
20. Nc1ccn([C@@H]2O[C@H](COC(c3ccccc3)(c3ccccc3)c3ccccc3)[C@@H](O)[C@@H]2O)c(=O)n1  93%
21. O=C(NCCCCN1CC=C(c2ccc3c(c2OCC2CC2)CCCC3)CC1)c1ccc(-c2ccc(C(F)(F)F)cc2)cc1  93%
22. O=C(Cc1ccccc1)NC(c1ccccc1)c1ccc2cccnc2c1O (stereo unspecified)  89%
23. COc1cc(Cc2cnc(N)nc2N)cc(OC)c1OCCCCC(=O)O.Cl  88%
24. Br.C/C=C/C=C/C1=NCCc2cc(OCCC)ccc21  87%
25. Cc1[nH]c(-c2ccc(F)cc2)cc1C(=O)NC1CCN(Cc2ccccc2)CC1  84%
26. Cc1ncc(CN2CCC(C(=O)Nc3ccc(-c4nc5ccccc5o4)cc3)CC2)s1  82%

Test system: Plasmodium falciparum
Assay: GSK_TCMDC: Inhibition of Plasmodium falciparum Dd2 in whole red blood cells, using parasite LDH activity as an index of growth. Test compounds present at 2uM
Assay type: functional

In order of falling Inhibition:
1. CN1CCCC1CCNCc1ccc(-c2ccc(CNCCc3ccccc3)cn2)cc1.O=C(O)C(F)(F)F (stereo unspecified)  99%
2. CN(C)/C(=N/C(=N)NCc1ccc(Cl)c(Cl)c1)NCCCCCCN/C(=N\C(=N)NCc1ccc(Cl)c(Cl)c1)N(C)C  99%
3. Cl.N=c1n(Cc2ccc(Cl)cc2)c2ccccc2n1CC(O)c1ccc(Cl)c(Cl)c1 (stereo unspecified)  99%
4. COc1ccc(Cl)cc1NC(=O)Nc1cc(C)nc2ccccc12  99%
5. Cc1cccc2nc(-c3cccc(-c4cccc(NC(=O)Cc5ccc[n+]([O-])c5)c4)c3)[nH]c12  99%
6. CCC(C)(C)c1ccc(Oc2ccc(NC(=O)Nc3ccc(Cl)c(Cl)c3)cc2)cc1  97%
7. Nc1nccc2ccc(-c3cccnc3)cc12  95%
8. Cc1ncc(CN2CCC(C(=O)Nc3ccc(-c4nc5ccccc5o4)cc3)CC2)s1  92%
9. Cl.Nc1c2c(nc3ccc(NC(=O)CCCCCCc4ccccc4)cc13)CCCC2  90%
10. COc1ccc(N2CCN(CCCCNC(=O)c3ccc(NC(=O)c4cc(Cl)cc(Cl)c4)cc3)CC2)c(OC)c1.Cl  84%
11. Cc1cc(NC2CCN(CC3CCCCC3)C2)nc(Nc2ccc(Cl)cc2)n1 (stereo unspecified)  83%
12. CCCCCC(C)C(C)c1cc(O)c2c(c1)OC(C)(C)CC2=Cc1ccncc1 (stereo unspecified)  78%
13. Cc1cccc(-c2nc3cc(NC(=O)c4ccc([N+](=O)[O-])o4)ccc3o2)c1  73%
14. CN(C)CCN1CCN(CCCN2c3ccccc3Sc3ccc(C(F)(F)F)cc32)CC1.Cl  61%
15. O=C(Cc1ccccc1)NC(c1ccccc1)c1ccc2cccnc2c1O (stereo unspecified)  61%
16. CC(C)CCNC(=O)C1Cc2c([nH]c3ccc(Br)cc23)C2(CCN(CCc3ccccc3)CC2)N1 (stereo unspecified)  61%
17. O=C(NCCCCN1CC=C(c2ccc3c(c2OCC2CC2)CCCC3)CC1)c1ccc(-c2ccc(C(F)(F)F)cc2)cc1  60%
18. CC1CCCCC1N(C)C1CCN(CCCNC(=O)C=Cc2ccc(Cl)cc2Cl)CC1 (stereo unspecified)  59%
19. Cl.N#Cc1ccc2c(c1)CCN(CCC1CCC(NC(=O)/C=C/c3ccc(Cl)c(Cl)c3)CC1)CC2 (stereo unspecified)  51%
20. Cc1cc(N)nc2ccc(-c3ccc(CCN)cc3)cc12  48%
21. Cc1ccccc1C1CCN(C2CCC(NC(=O)/C=C/c3cc(C(F)(F)F)ccc3F)CC2)CC1 (stereo unspecified)  45%
22. COc1c(C2CCN(CCCCNC(=O)c3ccc(-c4ccc(Cl)cc4)cc3)CC2)ccc2c1C(C)(C)CCC2(C)C  42%
23. O=C(/C=C/c1ccc(Cl)c(Cl)c1)NCCCCCN1CCC(NC(=S)Nc2ccc(Cl)cc2)CC1  41%
24. CCOCCCn1c(=N)c(C(=O)NCc2ccc(F)cc2)cc2c(=O)n3cccc(C)c3nc21  40%
25. Br.C/C=C/C=C/C1=NCCc2cc(OCCC)ccc21  40%
26. CN1CCCc2ccc(NC(=O)c3cc(-c4ccc(Cl)cc4)cs3)cc2C1.O=C(O)C(F)(F)F  40%
27. COc1ccc2ncc(Cl)c(NCC3(O)CCC(NCc4ccc5c(n4)NC(=O)CS5)CC3)c2n1.Cl (stereo unspecified)  31%
28. O=c1cc(NCCCNCc2ccc(C(F)(F)F)c(F)c2)[nH]c2ccccc12  26%
29. CNCCNCc1ccc(-c2ccc(-c3nc4ccccc4[nH]3)s2)cc1.O=C(O)C(F)(F)F  15%
30. Cc1cc2nc(-c3ccc(/C=C/C(=O)NCCc4ccccc4)cc3)[nH]c2cc1C  13%
31. O=C(NCCCCCN1CCC(c2c[nH]c3ccccc23)CC1)Nc1cccc(I)c1  11%
32. Cc1[nH]c(-c2ccc(F)cc2)cc1C(=O)NC1CCN(Cc2ccccc2)CC1  9%
33. COc1ccc(OCCCN2CCCCC2)cc1S(=O)(=O)c1ccc(OCc2ccc(C(F)(F)F)cc2)cc1.Cl  8%
34. NC1CCN(CCNCc2cccc(-c3ccc(-c4nc5cc(F)ccc5[nH]4)cc3)c2)C1.O=C(O)C(F)(F)F (stereo unspecified)  4%
35. Nc1ccn([C@@H]2O[C@H](COC(c3ccccc3)(c3ccccc3)c3ccccc3)[C@@H](O)[C@@H]2O)c(=O)n1  2%
36. COC(=O)c1cc(OC2CCOC2=O)cc2c1OC(C)(C)O2 (stereo unspecified)  0%
37. CC[C@H](C)CNC(=O)c1cncc(-c2ccc(CNCC3CNCCCO3)cc2)c1.O=C(O)C(F)(F)F (stereo partly specified)  0%
38. COc1cc(Cc2cnc(N)nc2N)cc(OC)c1OCCCCC(=O)O.Cl  0%
39. CCc1c(CCNCCCCCCNCCc2ccc(OC)cc2)ccc(OC)c1OC.Cl  0%
40. CN1CCN(CCCCCCNc2c3ccccc3nc3ccccc23)CC1.Cl  0%
